Hit rate of the full screen: of about 140,000 compounds, about 4,300 (3.1%) were called active. Not shown: some 21% with an inconclusive outcome. Many of the other results were omitted from the sample, so actives are more common in it than they were. Values without a mark were called inactive.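 Rule for the calls: active = readout at or below -70, meaning at least 70% loss of cells showing the perinucleolar compartment, a nuclear body marking cancer cells; inconclusive = readout between -30 and a set limit; inactive = the rest.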
Assay: High Content Assay for Compounds that inhibit the Assembly of the Perinucleolar Compartment;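 note: plate controls were DMSO wells for no effect and camptothecin positive control wells for full effect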
Conditions: PC3M PTB-GFP, PNC prevalence imaging, 16 h; at 10 µM; stronger effect = lower value
How it was run: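 PC3M cells stably expressing PTB-GFP, 750–1000 cells/well, treated 16 h at 37 °C with compound (23 nl of library stock), in duplicate. After paraformaldehyde fixation and Hoechst stain, imaged at 20x; PNC prevalence scored by image analysis.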

Going from `O=C(CNS(=O)(=O)c1ccccc1)NCC(=O)OCc1ccccc1F` to `S=C(NCCc1ccccc1)NCc1ccccc1Cl`, the activity change (PNC), negative = inhibition rises from 26% to 29.5%.

Compared with `Cn1ncc2c(NNC(=O)Cc3cccc4ccccc34)ncnc21`, `O=C(N/N=C/c1coc2ccccc2c1=O)c1cc2ccccc2o1` is higher in activity change (PNC), negative = inhibition: -13.1% for the first, 11% for the second.

Going from `COc1ccc(N2C(=O)CC(SC(C)C)C2=O)cc1` (stereo unspecified) to `COc1ccc(N2C(=O)C(CC(=O)Nc3ccc(F)cc3)N(CCc3cccs3)C2=O)cc1` (stereo unspecified), the activity change (PNC), negative = inhibition falls from 36.9% to 20.2%.

First: O=C(Nn1c(-c2ccccc2)nc2ccccc2c1=O)c1ccc([N+](=O)[O-])cc1
Second: CC(CNc1ccc([N+](=O)[O-])cc1)NC(=O)c1ccccc1Br (stereo unspecified)
The activity change (PNC), negative = inhibition of the first is higher: 38.7% for the first, 3.05% for the second.

Compared with `O=C(/C=C/NCc1ccc(F)cc1)c1ccccc1`, `COC(=O)Cc1ccc(NC(=S)NCc2ccccc2)cc1` is lower in activity change (PNC), negative = inhibition: -6.98% for the first, -25.7% for the second.

First: Fc1ccc2c(c1)C(c1cccnc1)=NNC(c1cccs1)=N2
Second: O=C(c1cccs1)n1nc(NCc2ccccc2)nc1NCc1ccccc1
The activity change (PNC), negative = inhibition of the first is higher: 17.9% for the first, -4.14% for the second.

Compared with `C=CCn1c(SCc2c(C(=O)OC)sc(N)c2C(=O)OC)nnc1-c1ccc(Cl)cc1`, `C=CCn1c(SCC(=O)c2ccc(Br)cc2)nnc1C(C)NC(=O)Cc1ccc(OC)cc1` (stereo unspecified) is higher in activity change (PNC), negative = inhibition: 7.94% for the first, 11.4% for the second.

First: CC1(C)C(C=C(Cl)Cl)C1C(=O)N(Cc1ccc(Cl)cc1)C1CCS(=O)(=O)C1 (stereo unspecified)
Second: CCOC1CCCCC1NS(=O)(=O)c1ccc(Cl)cc1 (stereo unspecified)
The activity change (PNC), negative = inhibition of the first is higher: 32.1% for the first, 21.4% for the second.

Going from `O=C(NN1C(=O)C2C3C=CC(O3)C2C1=O)c1ccncc1` (stereo unspecified) to `O=C(Nc1cccc(S(=O)(=O)N2CCCCC2)c1)c1ccc2c(c1)OCO2`, the activity change (PNC), negative = inhibition falls from 36% to -20.4%.

Going from `CC(=O)c1ccc(NC(=S)NC(=O)CC(C)C)cc1` to `Cc1ccc(OC(=O)CCC(=O)Nc2ccc(Br)cc2)cc1`, the activity change (PNC), negative = inhibition falls from 18.7% to -25%.

Compared with `COC(=O)C1=C(Nc2ccc(OC)cc2)C=C(C)C(C(=O)OC)C1c1ccc(C)cc1` (stereo unspecified), `COC(=O)C1C(=O)NCC1c1ccc(C)cc1` (stereo unspecified) is higher in activity change (PNC), negative = inhibition: -17.7% for the first, -2.49% for the second.

Compared with `O=C(CCc1[nH]c2ccccc2c1Sc1ccccc1)N(CCO)CCO`, `CC(C)CCNC(=O)c1cccnc1Sc1ccccc1` is lower in activity change (PNC), negative = inhibition: 85.7% for the first, 23.2% for the second.

Compared with `CC(=O)NC1=NN(C(C)=O)C(C)(c2ccc(C)cc2)S1` (stereo unspecified), `Cc1ccc(S(=O)(=O)NC(C)C(=O)Nc2ccccc2C(=O)N2CCCC2)cc1` (stereo unspecified) is lower in activity change (PNC), negative = inhibition: 54.1% for the first, 12.1% for the second.

First: COc1ccc(C(=O)Nc2c(Cl)cc(Cl)cc2C(=O)N2CCC(C)CC2)cc1
Second: COc1ccc(-n2c(C)cc(C(=O)CN3C(=O)NC4(CCc5ccccc54)C3=O)c2C)cc1 (stereo unspecified)
The activity change (PNC), negative = inhibition of the first is higher: -10.7% for the first, -15% for the second.

First: CSc1ccc(S(=O)(=O)NC2CCCCC2)cc1
Second: Cc1ccc(C(=O)COC(=O)CCCC(=O)NC2CCCCC2)cc1[N+](=O)[O-]
The activity change (PNC), negative = inhibition of the first is lower: -23.3% for the first, 17% for the second.

Going from `CC(=O)N/C(=C/c1ccc(OC(F)F)cc1)C(=O)O` to `CN(C)CCNC(=O)Cc1ccc([N+](=O)[O-])cc1`, the activity change (PNC), negative = inhibition rises from -25.2% to 15.1%.

First: COc1ccccc1CNC(=O)CN1CCC(n2cnc3cc(F)ccc32)CC1
Second: COc1ccccc1N1CCN(CCCCOc2ccc(F)cc2)CC1
The activity change (PNC), negative = inhibition of the first is higher: 26.2% for the first, 11% for the second.

Compared with `Cc1cccc2cc(C#N)c(N3CCCC3)nc12`, `CCOC(=O)C1CCN(c2ncnc3c2oc2ccc(Br)cc23)CC1` is higher in activity change (PNC), negative = inhibition: -8.64% for the first, 11.1% for the second.

Compared with `COc1ccccc1N1CCN(Cc2nnnn2CCc2ccccc2)CC1`, `CC(C)n1c(C(O)c2ccccc2)nc2ccccc21` (stereo unspecified) is higher in activity change (PNC), negative = inhibition: -5.45% for the first, 24.7% for the second.

Going from `O=C1/C(=C\c2ccccc2Cl)SC(=S)N1CCC(=O)N1CCCc2ccccc21` to `CC1CN(C(=O)c2ccccc2NS(=O)(=O)c2cccc([N+](=O)[O-])c2)CC(C)O1` (stereo unspecified), the activity change (PNC), negative = inhibition falls from 47.3% to 25.2%.

Going from `Cc1ccccc1NC(=S)N(CCCN1CCOCC1)Cc1cccs1` to `S=C(NCCc1ccccc1)NCC1CCCO1` (stereo unspecified), the activity change (PNC), negative = inhibition falls from 27.2% to -9.43%.

Compared with `CCC(=O)Nc1c(C)n[nH]c1C`, `Cc1ccc(O)c(CNc2nc3ccccc3n2C)c1` is lower in activity change (PNC), negative = inhibition: 0.725% for the first, -1.77% for the second.

Compared with `CC(=O)NC(Cc1ccccc1)C(=O)NC1CCN(c2ncccc2[N+](=O)[O-])CC1` (stereo unspecified), `CCOC(=O)c1nnn(-c2nonc2-n2cccc2)c1CN1CCC(C(=O)OCC)CC1` is lower in activity change (PNC), negative = inhibition: 23.2% for the first, 10.9% for the second.

Compared with `CCOc1ccc(OCC)c(-c2c(=O)n(OCc3ccc(Cl)cc3)c3ccccc3[n+]2[O-])c1`, `Cc1nc2ccccc2nc(C)c1=NOCc1ccc(Cl)cc1Cl` is lower in activity change (PNC), negative = inhibition: 60.4% for the first, -24.9% for the second.

First: C=CCNCCCCOc1ccccc1
Second: Cc1ccn(-c2cccc(-n3ccc(C)n3)n2)n1
The activity change (PNC), negative = inhibition of the first is lower: -6.05% for the first, -4.25% for the second.

For `C=CCn1c(SCc2ccc(Cl)c(Cl)c2)nnc1C(CO)NC(=O)c1ccc(OC)cc1` (stereo unspecified), the activity change (PNC), negative = inhibition was -102% (active).
In the case of `COC(=O)C1=C(Nc2ccc(C)cc2)C=C(C)C(C(=O)OC)C1c1ccc(F)cc1` (stereo unspecified), the activity change (PNC), negative = inhibition is reported as -100% (active).
For `Cc1cc(C)nc(SC2CCCCC2NS(=O)(=O)c2ccc(Cl)cc2)n1` (stereo unspecified), the activity change (PNC), negative = inhibition was -107% (active).
In the case of `FC(F)(F)c1cccc(-c2cc3ccccc3nc2N2CCCC2)c1`, the activity change (PNC), negative = inhibition is reported as -94.9% (active).
With `COc1ccccc1N1CCN(Cc2ccc(OC)c3ccccc23)CC1` the activity change (PNC), negative = inhibition was -100% (active).
For `CC(C)Oc1ccc(CC(=O)NNC(=S)Nc2ccc(Br)cc2)cc1`, the activity change (PNC), negative = inhibition was -113% (active).
In the case of `Cc1ccc2c(c1)C1CN(C)CCC1N2C(=O)c1ccccc1NS(=O)(=O)c1ccc(F)cc1C` (stereo unspecified), the activity change (PNC), negative = inhibition is reported as -99.6% (active).
For `CC(C)n1c(NCc2c[nH]c3ccccc23)nc2ccccc21`, the activity change (PNC), negative = inhibition was -100% (active).
With `CCOC(=O)C1CCN(Cc2coc3ccc(Cl)cc3c2=O)CC1` the activity change (PNC), negative = inhibition was -80.9% (active).
With `COc1ccc(OC)c(-c2c(=O)n(OCc3ccccc3Br)c3ccccc3[n+]2[O-])c1` the activity change (PNC), negative = inhibition was -113% (active).
With `O=C(NCCNc1ccc([N+](=O)[O-])cc1)c1cccc2c(Br)cccc12` the activity change (PNC), negative = inhibition was -86.3% (active).

Source: PubChem BioAssay AID2417 (National Center for Advancing Translational Sciences (NCATS), 2010)
